Compounds with a hit are over-represented: about 19% of the library has one in this group of screens.
HT1080NT lethal: qHTS for induction of synthetic lethality in tumor cells producing 2HG: qHTS for the HT-1080-NT fibrosarcoma cell line; HT-1080-NT fibrosarcoma viability, CellTiter-Glo ATP luminescence, 48 h; Potency, µM (doses to about 46.1 µM), for the others: at the top dose activity, negative = less viability, actives largely listed as cytotoxic; actives 1.6% (n = 360,000);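 also: NT is the 2HG producing partner of a matched IDH1 knockdown line; potency is read from the fitted curve at half-maximal effect; 0% = DMSO-treated cells and -100% = media-only wells without cells; nearly all actives have a fitted effect of over 55% in size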
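750 cells/well, RPMI + 5% FBS; 2 h settle, compound pin-transfer, 48 h at 37 degrees C. CellTiter-Glo 10 min RT, luminescence. Normalized to DMSO and media-only wells.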
HT1080 IDH1KD tx: qHTS for induction of synthetic lethality in tumor cells producing 2HG: qHTS for the HT-1080-IDH1KD cell line | HT-1080 IDH1 knockdown viability, ATP luminescence, 48 h | Potency, µM (highest dose often 46.1 µM), for inactives: top-dose activity, negative = toxicity, most hits filed as cytotoxic | actives 2% (n = 360,000);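 also: potency is read from the fitted curve at half-maximal effect; 0% = DMSO wells and -100% = cell-free medium wells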
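After a 2 h attachment period, IDH1KD HT-1080 cells took pin-transferred compound for 48 h at 37 °C; ATP-based luminescence after 10 min room-temperature reagent incubation reported viability.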
TDP1 cell noCPT: qHTS for Inhibitors of human tyrosyl-DNA phosphodiesterase 1 (TDP1): qHTS in cells in absence of CPT; AID 686978, 2013; Potency, µM (doses to about 46.2 µM), for the others: at the top dose activity change, negative = growth inhibition, actives largely listed as inhibitors; actives 15% (n = 420,000); DT40 Tdp1-/- hTDP1 cells, no CPT, ATP luminescence, 48 h; also: potency is read from the fitted curve at half-maximal effect; nearly all actives have a fitted effect of over 55% in size
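Cells were dispensed at 400 per well, compounds added by pin tool, plates incubated ≥48 hr at 37 °C, then CellTiter-Glo added for 30 min at room temperature before luminescence reading. Line: DT40 Tdp1-/- complemented with hTDP1; camptothecin omitted.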
DT40 TDP1 CPT: qHTS for Inhibitors of human tyrosyl-DNA phosphodiesterase 1 (TDP1): qHTS in cells in presence of CPT; Potency, µM (titrated, usually from 46.2 µM), for the others: at the top dose activity change, negative = growth inhibition, actives largely listed as inhibitors; actives 12% (n = 420,000); chicken DT40 Tdp1-/-;hTDP1 cells + 20 nM CPT, ATP luminescence, 48 h; AID 686979, 2013; also: potency is read from the fitted curve at half-maximal effect; nearly all actives have a fitted effect of over 55% in size
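Cell growth measured by CellTiter-Glo luminescence after a minimum 48 h, 37 C compound exposure with 20 nM CPT in Tdp1-knockout DT40 cells stably expressing hTDP1, seeded 400/well; qHTS titration format.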
IL1B secr inh: qHTS for Inhibitors of Inflammasome Signaling: IL-1-beta AlphaLISA Primary Screen. AID 743279, 2014. actives 4.7% (n = 360,000). THP-1 LPS/ATP IL-1B secretion, AlphaLISA, 16 h; stronger effect = lower value. activity change, % at 57.5 µM; in the data active = activity change below about -50%; inconclusive = mostly about -30% to -49%
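Secreted IL-1B measured by AlphaLISA bead assay after 16 h compound exposure of THP-1 cells; compounds (final up to 57.5 uM) added 1 h before LPS (250 ng/mL) and ATP (1.25 mM) stimulation; lower signal means less secretion.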
* marks the source's active call; other numbers are inactive results; ? = inconclusive; nt = no result shown; ! = not active in a repeat; [ ] = dose if it differs, or a comment. Unless noted, calls follow the shape of the dose curve; as a rule, active = well fitted curve in the direction sought with a large enough effect; inconclusive = small, poorly fitted or top-dose-only effect, or another doubt; inactive = no such curve, though single readings can be large; an effect the other way counts as inactive or inconclusive. Unless noted, % is scaled to controls: 0 for no effect and ±100 for the full control effect.

SMILES	HT1080NT lethal	HT1080 IDH1KD tx	TDP1 cell noCPT	DT40 TDP1 CPT	IL1B secr inh
N/C(=C\c1ccccc1)c1ccncc1	nt	nt	?	-1.8%	nt
O=C1NC(=S)S/C1=C\c1cc(Cl)ccc1Cl	?	-22.4%	?	20.6µM*	-16.0
Cc1cccc(-n2c(C)cc(C(=S)N3CCOCC3)c2C)c1C	7.7%	5.5%	18.4µM*	14.6µM*	-20.6
O=C(Nc1nccs1)[C@@H]1CC=C[C@@H]2CCN(C3CCCCC3)C(=O)[C@@H]21	nt	nt	2.9%	8.0%	nt
CC1CC(C)CN(CCC(=O)Nc2ccc(Br)cc2)C1 (stereo unspecified)	-6.4%	-3.9%	?	?	-53.7*
COc1cc(NC(=O)c2cc3nc(-c4ccc(C)cc4)cc(C(F)(F)F)n3n2)cc(OC)c1OC	nt	nt	7.31µM*	?	nt
CN(C)Cc1ccccc1-c1nc(NC2CCNCC2)c2ccccc2n1	nt	nt	0.651µM*	0.366µM*	nt
CCOc1ccc(NC(=O)CN(C)C(=O)c2sccc2-c2ccccc2)cc1OCC	-5.4%	-27.0%	?	?	-5.3
COc1cc(C(=O)N2CCc3c([nH]c4ccccc34)C2c2ccccc2)cc(OC)c1OC (stereo unspecified)	nt	nt	6.51µM*	7.31µM*	nt
OCCC1CN(Cc2cnc(-c3cccc4ccccc34)nc2)CCN1C1CCCCC1 (stereo unspecified)	-0.3%	-9.4%	18.4µM*	23.1µM*	-23.2
CCN(CC)S(=O)(=O)c1ccc(NC(=O)[C@H](CCSC)N2Cc3ccccc3C2=O)cc1	nt	nt	23.1µM*	?	nt
O=C(Nc1ncccn1)c1ccc(Cl)c([N+](=O)[O-])c1	-4.1%	-18.6%	8.4%	15.4%	53.3
CN(C)c1ccc(Cl)cc1N	8.6%	17.1%	2.6%	4.5%	8.0
CCCOc1ccc(N)cc1N	?	?	4.11µM*	5.17µM*	?
CC(C)(C)n1cnc2cc(NCc3ccccc3Cl)ccc21	nt	nt	14.6µM*	?	nt
CCOC(=O)N1CCN(S(=O)(=O)c2ccc(C(=O)N(CCCN(C)C)c3nc4c(C)c(C)ccc4s3)cc2)CC1	-14.6%	-1.4%	?	?	?
Cc1ccc(NC(=O)c2cnn(-c3ccccc3)c2C)cc1C	-0.8%	-18.1%	?	?	?
N#Cc1ccccc1COC(=O)c1ccc2c(c1)OCO2	-0.5%	0.4%	?	0.4%	-6.7
CCOC(=O)c1ccc(N2C(=O)c3n[nH]c(-c4ccco4)c3C2c2ccc(C(=O)OC)cc2)cc1 (stereo unspecified)	nt	nt	14.6µM*	25.9µM*	nt
O=C(c1ccc(C(F)(F)F)cc1)N1CCC(=O)N(C(COCc2ccccc2)Cc2ccccc2)CC1 (stereo unspecified)	-2.6%	-19.9%	20.6µM*	20.6µM*	-54.5*
CN(C)c1ccc2nc3ccc(=[N+](C)C)cc-3sc2c1	7.31µM*	20.6µM*	0.0073µM*	1.16µM*	?
COc1ccc(N2CCN(CC(O)COC(c3ccc(F)cc3)c3ccc(F)cc3)CC2)cc1 (stereo unspecified)	?	-3.9%	29.1µM*	18.4µM*	-11.6
COc1c(C)cc(C(O)c2ncc(-c3ccccc3Cl)[nH]2)cc1C (stereo unspecified)	?	?	?	-24.8%	0.0
Cc1cc(C(N)=O)nn1-c1c(Cl)cc(Cl)cc1Cl	-0.3%	-9.8%	-15.3%	-0.3%	16.4
CC(=O)N1CCCc2cc(S(=O)(=O)N3CCN(c4ccc(F)cc4)CC3)ccc21	nt	nt	16.4µM*	23.1µM*	nt
SMILES	HT1080NT lethal	HT1080 IDH1KD tx	TDP1 cell noCPT	DT40 TDP1 CPT	IL1B secr inh
COc1cc(/C=N/NC(=O)c2ccc(CSc3nc4ccccc4[nH]3)cc2)cc(OC)c1OC	-7.4%	-18.9%	13µM*	18.4µM*	5.7
O=C(CCCCn1c(=O)c2ccccc2n(CC(=O)Nc2cccc(F)c2)c1=O)NCc1ccccc1Cl	nt	nt	-13.3%	-4.5%	nt
COc1ccc(NC(=O)/C(=C/c2ccc3c(c2)OCO3)NC(C)=O)cc1	12.4%	11.1%	10.4%	1.2%	14.9
CCn1c(CN2CCCCC2)nc2cc(S(=O)(=O)N3CCCCC3)ccc21	-1.3%	-0.7%	?	?	14.6
COC(=O)[C@@]1(Cc2ccccc2)[C@@H]2C(=CC(=O)[C@H]2CC(=O)C(=O)N(C)C)CN1C(=O)c1ccccc1	16.4µM*	20.6µM*	8.2µM*	9.2µM*	-105.3*
Cc1ccc2nc3n(c(=O)c2c1)-c1cc2ccccc2cc1C(=O)NC3CC(C)C (stereo unspecified)	7.5%	13.4%	16.4µM*	16.4µM*	32.7
CC(C)(C)C(=O)Cn1c(=O)n(CCCCCC(=O)NCc2ccccc2Cl)c(=O)c2sccc21	nt	nt	20.6µM*	?	nt
CC(C)Nc1nc(Oc2ccc(Cl)cc2)cc(C(F)(F)F)n1	-1.5%	-5.0%	4.1%	-17.5%	20.7
O=c1nc2n(CCO)c3ccccc3cc-2c(=O)[nH]1	11.0%	2.4%	4.6%	12.7%	4.1
O=C(CN1C(=O)c2ccccc2C1=O)OCC(=O)c1ccccc1	-7.6%	-3.9%	-32.8%	?	-16.6
CC1C/C(=N/NC(=O)c2ccc(CSc3nc4ccccc4[nH]3)cc2)CC(C)(C)C1 (stereo unspecified)	-5.5%	-10.0%	-27.4%	-25.7%	-4.4
CC(=O)Nc1cc(-c2ccc(N3CCN(C)CC3)cc2)cn2c(-c3ccc(F)c(Cl)c3)cnc12	20.6µM*	16.4µM*	?	18.4µM*	nt
C/C(=N\NC(=S)Nc1ccccc1C)c1cc2ccccc2o1	-9.2%	-0.5%	5.17µM*	4.11µM*	4.3
O=C(NC(=S)Nn1cnnc1)c1cccc(Br)c1	-6.4%	-4.4%	-5.5%	1.7%	4.6
Oc1ccccc1CNc1cnc2ccccc2c1	-26.2%	-22.0%	23.1µM*	23.1µM*	-10.8
CCOc1ccc(N(CC)S(=O)(=O)N2CCCC(C(=O)NCCc3ccccc3OC)C2)cc1 (stereo unspecified)	nt	nt	?	20.6µM*	nt
COc1cccc(-c2nnc3sc(CN4CCCCC4)cn23)c1	nt	nt	1.3µM*	1.16µM*	nt
CCOC(=O)CSc1nc2c(sc(=S)n2-c2ccccc2OC)c(=O)n1-c1ccccc1OC	4.5%	14.7%	?	-23.9%	-64.0*
CCc1ccc(C(=O)c2cn(CC(=O)Nc3cc(F)ccc3F)c3nc(C)ccc3c2=O)cc1	nt	nt	-0.6%	-7.2%	nt

Source: PubChem
